Calls of active or inactive are those of the source. No stated cut-off is given here; in the data, active means inhibition above about 31%; inactive means the rest.

In this assay the target is N-formyl peptide receptor 2 (Homo sapiens) (UniProt P25090). As to the kind of experiment: FPRL1 fluorescent ligand binding inhibitors, cell-based, flow cytometry, single concentration (AID 765). Conditions: FPRL1-expressing cells, active compounds read high; at 5.1 µM unless noted. For orientation: Flow cytometry measures light scatter and fluorescence of single cells or particles in a stream.
N-formyl peptide receptor 2 (Homo sapiens), sequence (P25090 whole entry, looked up): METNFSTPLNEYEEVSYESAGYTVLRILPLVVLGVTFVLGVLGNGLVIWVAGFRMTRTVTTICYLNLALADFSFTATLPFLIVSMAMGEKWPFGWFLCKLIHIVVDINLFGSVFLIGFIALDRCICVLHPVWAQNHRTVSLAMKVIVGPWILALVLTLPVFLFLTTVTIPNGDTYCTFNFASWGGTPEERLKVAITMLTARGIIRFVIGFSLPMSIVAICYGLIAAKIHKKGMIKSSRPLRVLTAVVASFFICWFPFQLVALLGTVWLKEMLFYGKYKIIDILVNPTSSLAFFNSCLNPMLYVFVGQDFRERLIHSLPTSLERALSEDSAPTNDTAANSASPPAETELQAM
As a reminder, the inhibition is the change of the read-out against control, counted positive when it falls. `Clc1ccccc1-c1nc(N2CCN(c3ccccc3)CC2)nc2ccc(Br)cc12`: the inhibition is -7.9% [at 4.6 µM] (inactive).

Regarding `O=C(O)CC1(CC(=O)N2CCN(c3nc(-c4ccccc4Cl)c4cc(Br)ccc4n3)CC2)CCCC1`, the inhibition is -5.2% [at 3.9 µM] (inactive).

`COc1ccc(-c2cn3cccnc3n2)cc1NC(=O)c1ccc(Cl)cc1`: the inhibition is 3% [at 5.9 µM] (inactive).

`Cc1ccc2nc(N3CCN(C(=O)CCCC(=O)O)CC3)nc(-c3ccccc3)c2c1`: the inhibition is 1.1% [at 5.3 µM] (inactive).

For the molecule `CC(C)(C)OC(=O)N1CCN(c2nc(-c3ccccc3)c3cc(Br)ccc3n2)CC1`, the inhibition is -2.1% [at 4.7 µM] (inactive).

Turning to `Fc1ccc(-c2cc(C(F)(F)F)nc(N3CCN(c4ccccc4)CC3)n2)cc1`, the inhibition is 1.9% [at 5.5 µM] (inactive).

Take `COc1ccc(-c2nc(N3CCN(C)CC3)[nH]c(=O)c2C#N)cc1`: the inhibition is -9.7% [at 6.8 µM] (inactive).

In the case of `COc1ccccc1-c1cc(C(F)(F)F)nc(N2CCN(Cc3ccccc3)CC2)n1`, the inhibition was 14.1% [at 5.2 µM] (inactive).

As for `COc1cccc(C(=O)Nc2cc(-c3cn4cccnc4n3)ccc2OC)c1`, the inhibition was 12.2% [at 5.9 µM] (inactive).

Consider `COc1ccc(C2CC(=O)c3cnc(N4CCN(Cc5ccc6c(c5)OCO6)CC4)nc3C2)c(OC)c1` (configuration not stated), for which the inhibition is -2.7% [at 4.4 µM] (inactive).

As for `CCOC(=O)N1CCN(c2nc(-c3ccccc3Cl)c3cc(Br)ccc3n2)CC1`, the inhibition was -4.5% [at 4.7 µM] (inactive).

As for `CCOC(=O)N1CCN(c2nc(-c3cccc(OC)c3)cc(C(F)(F)F)n2)CC1`, the inhibition was -16.3% [at 5.4 µM] (inactive).

Regarding `COc1ccc(-c2cn3cccnc3n2)cc1NC(=O)c1c(-c2ccccc2Cl)noc1C`, the inhibition is 13.3% [at 4.8 µM] (inactive).

As for `COc1ccc(-c2cn3cccnc3n2)cc1NC(=O)c1cccc(Cl)c1`, the inhibition was 25.4% [at 5.9 µM] (inactive).

As to `Cc1ccc(-c2cn3cccnc3n2)cc1NC(=O)C(C)C`, the inhibition was -3.4% [at 7.6 µM] (inactive).

For the molecule `COc1ccc(-c2cn3cccnc3n2)cc1NC(=O)CCc1ccccc1`, the inhibition was 16% [at 6 µM] (inactive).

`COc1ccc(-c2cn3cccnc3n2)cc1NC(=O)C1CCCC1`: the inhibition was 34.6% [at 6.6 µM] (active).

On to `CC(=O)N1CCN(c2nc(-c3ccccc3)c3ccccc3n2)CC1`, for which the inhibition was -11.2% [at 6.7 µM] (inactive).

Consider `COc1ccc(-c2cn3cccnc3n2)cc1NC(=O)c1cc(C)cc(C)c1`, for which the inhibition was 4.9% [at 6 µM] (inactive).

Consider `COc1ccc(-c2cc(C(F)(F)F)nc(N3CCN(c4ccc(F)cc4)CC3)n2)cc1OC`, for which the inhibition was 5.4% [at 4.8 µM] (inactive).

Turning to `Cc1ccc2nc(N3CCN(c4ccccc4Cl)CC3)nc(-c3ccccc3)c2c1`, the inhibition was 33.4% [at 5.4 µM] (active).

With `COc1ccc(-c2cn3cccnc3n2)cc1NC(=O)C(C)C`, the inhibition was 25.1% [at 7.2 µM] (inactive).

As to `Cc1ccc(-c2cc(C(F)F)nc(N3CCN(c4ccccc4)CC3)n2)cc1`, the inhibition is 21.3% [at 5.8 µM] (inactive).

Consider `CCOC(=O)N1CCN(c2nc(-c3ccc(C)cc3)cc(C(F)F)n2)CC1`, for which the inhibition is 1% [at 5.9 µM] (inactive).

In the case of `O=C(O)C1CC=CCC1C(=O)N1CCN(c2nc(-c3ccccc3Cl)c3cc(Br)ccc3n2)CC1` (configuration not stated), the inhibition is -6.7% [at 4 µM] (inactive).

Take `CCN1CCN(c2nc(-c3ccc(Cl)cc3)cc(C(F)(F)F)n2)CC1`: the inhibition was -7.7% [at 6 µM] (inactive).

In the case of `COc1ccc(-c2cn3cccnc3n2)cc1NC(=O)CCCc1ccccc1`, the inhibition is -8.7% [at 5.8 µM] (inactive).

With `FC(F)(F)c1cc(-c2ccccc2)nc(N2CCN(c3ccccc3)CC2)n1`, the inhibition was -10.6% [at 5.8 µM] (inactive).

Turning to `COc1ccccc1-c1cc(C(F)(F)F)nc(N2CCN(c3ccc(F)cc3)CC2)n1`, the inhibition is -8.8% (inactive).

In the case of `COc1ccc(-c2cn3cccnc3n2)cc1NC(=O)c1ccc(C(F)(F)F)cc1`, the inhibition is -3.6% [at 5.4 µM] (inactive).

As to `Cc1ccc(-c2cc(C(F)F)nc(N3CCN(Cc4ccccc4)CC3)n2)cc1`, the inhibition is -4.2% [at 5.6 µM] (inactive).

In the case of `O=C(O)CCC(=O)N1CCN(c2nc(-c3ccccc3Cl)c3cc(Br)ccc3n2)CC1`, the inhibition was -2% [at 4.4 µM] (inactive).

For the molecule `CCCC(CCC)C(=O)Nc1cc(-c2cn3cccnc3n2)ccc1OC`, the inhibition was 19.4% [at 6.1 µM] (inactive).

For the molecule `O=C(C1CCCCC1)N1CCN(c2nc(-c3ccccc3Cl)c3cc(Br)ccc3n2)CC1`, the inhibition was -6.3% [at 4.3 µM] (inactive).

As for `COc1ccc(C2CC(=O)c3cnc(N4CCN(Cc5ccc6c(c5)OCO6)CC4)nc3C2)cc1OC` (configuration not stated), the inhibition was 11.9% [at 4.4 µM] (inactive).

Turning to `CCCCN1CCN(c2nc(-c3ccccc3)c3cc(C)ccc3n2)CC1`, the inhibition is 17.2% [at 5.6 µM] (inactive).

With `COc1ccc(-c2cn3cccnc3n2)cc1NC(=O)c1ccc(Br)cc1`, the inhibition is -12.5% [at 5.3 µM] (inactive).
